Hit rate of the full screen: of about 300,000 compounds, about 37,000 (12%) were called active. Cut-off read from the data, not from the text of the source: active = max response mostly above about 13% (no sharp cut-off); inactive = mostly below about 14%. Many of the other results were omitted from the sample, so actives are more common in it than they were.
Assay: Cycloheximide Counterscreen for Small Molecule Inhibitors of Shiga Toxin; note: read at 38.3 µM for the half of the compounds with a filed dose; 0% is about no effect
Conditions: cell reporter, cycloheximide protein synthesis inhibition counterscreen; hits give high values

| SMILES | max response |
| --- | --- |
| O=C(NC(=O)c1ccccc1)Nc1ccccc1O | 38.7% (active) |
| O=C(NCCN1CCOCC1)/C(=C/c1ccc(F)cc1)NC(=O)c1ccccc1 | -4.36% (inactive) |
| O=C(OCCN=C1NS(=O)(=O)c2ccccc21)c1cccc([N+](=O)[O-])c1 | 0.837% (inactive) |
| CC(C)CC(=O)NC(=S)NNC(=O)c1cccc([N+](=O)[O-])c1 | 4.5% (inactive) |
| Cc1cc(N/N=C\c2ccc(Br)cc2)nc(-n2nc(C)cc2C)n1 | -2.43% (inactive) |
| CCOc1ccc(N/C=C/C(=O)c2cc(OC)c(OC)c(OC)c2)cc1 | 3.1% (inactive) |
| CNC(=O)n1ccc(C(=O)N2CCCCC2)n1 | 1.48% (inactive) |
| Cc1nn(CC(=O)N/N=C/c2ccc(F)cc2)c(C)c1[N+](=O)[O-] | -2.9% (inactive) |
| CC1=NN(c2ccc(Cl)c(C(=O)O)c2)C(=O)/C1=C/c1ccc(-c2ccccc2[N+](=O)[O-])o1 | -3.39% (inactive) |
| O=C(CSC(=S)N1CCCCC1)c1c(F)cccc1F | 42.5% (active) |
| COc1ccc(S(=O)(=O)N2CCN(C)CC2)c(C)c1 | -3.62% (inactive) |
| Cc1cccc(C(=O)OCC(=O)Nc2ccc(F)cc2)c1 | 10% (active) |
| Cn1cc(CNC(=O)c2ccc(OC3CCN(Cc4ccccn4)CC3)cc2)cn1 | 9.98% (inactive) |
| COCCCNC(NC(=O)c1ccc(C)cc1)C(Cl)(Cl)Cl (centres undefined) | 0.737% (inactive) |
| FC(F)Oc1ccc(NC(=S)NCc2ccco2)cc1Cl | 11.2% (inactive) |
| COc1ccccc1-c1cc(C(=O)NCCCn2ccnc2)no1 | -1.18% (inactive) |
| CCOc1ccc(CCNC(=O)C(CC)n2nc(C)n3c(cc4sccc43)c2=O)cc1OCC (centres undefined) | -1.8% (inactive) |
| Cc1ccc2oc(C(=O)N3CCN(C)C[C@@H]3C(C)C)c(C)c2c1 | 22.3% (active) |
| CCCCCc1ccc(-c2ccc(OCC)cc2)nc1 | 15.6% (active) |
| CSCCC(NS(=O)(=O)c1ccc(C)cc1)C(=O)NCCc1c[nH]c2ccccc12 (centres undefined) | -3.49% (inactive) |

| SMILES | max response |
| --- | --- |
| COc1ccc(OCCC(=O)c2ccc(OC)cc2)cc1 | 4.64% (inactive) |
| O=C(NC(=S)Nc1cccc(-c2ccc(CO)o2)c1)c1cccs1 | 12.5% (inactive) |
| O=C(N/C(=C\c1ccc([N+](=O)[O-])cc1)C(=O)N1CCCCC1)c1ccco1 | -1.29% (inactive) |
| Cc1c(S(=O)(=O)NC(C)c2ccccc2)c(=O)n(C)c(=O)n1C (centres undefined) | 1.11% (inactive) |
| COc1ccc([N+](=O)[O-])cc1NC(=O)C(C)OC(=O)C1c2ccccc2Oc2ccccc21 (centres undefined) | -1.06% (inactive) |
| Cc1ccccc1OCC(=O)N(Cc1cccc(F)c1)C1CCS(=O)(=O)C1 (centres undefined) | -13% (inactive) |
| O=C(Nc1ccc(CN2CCOCC2)cc1)c1cc(Cl)ccc1Cl | -1.65% (inactive) |
| O=C(COc1ccc([N+](=O)[O-])cc1)Nc1cccc(C(=O)Nc2ccccc2C(=O)O)c1 | -6.64% (inactive) |
| COc1cccc(NC(=O)CN(C)C(=O)Cc2ccc(Cl)cc2Cl)c1 | -1.79% (inactive) |
| COc1ccc(OC)c(C(C)NC(=S)Nc2ccc(S(=O)(=O)Nc3ncccn3)cc2)c1 (centres undefined) | -0.745% (inactive) |
| O=C(O)c1ccccc1CSc1nc2ccccc2s1 | 34% (active) |
| COC(=O)COc1ccc2c(c1C)O/C(=C\c1ccco1)C2=O | 8.5% (inactive) |
| C=C(C)C(=O)O[C@H]1C/C(C)=C\C(=O)/C=C(\C)[C@H](O)[C@@H]2OC(=O)C(=C)[C@@H]21 | 41.8% (active) |
| Fc1ccc(-c2csc(-c3ccc(C4SCCS4)cc3)n2)cc1F | 8.6% (inactive) |
| COC(=O)c1sccc1NC(=S)Nc1ccc(C)cc1 | 25.3% (inactive) |
| Cc1c(NC(=O)CCCOc2ccccc2)cccc1[N+](=O)[O-] | 6.53% (inactive) |
| O=C(NC(=S)N1CCc2ccccc21)c1ccco1 | 8.62% (inactive) |
| CCCCN(C)CCCNC(=O)c1cc(-c2cccs2)nc2ccccc12 | -4.95% (inactive) |
| CCc1ccc2nc(Nc3ncc(C(C)=O)c(C)n3)nc(C)c2c1 | 4.49% (inactive) |
| Cc1ccc(N=Cc2c(O)n(-c3nccs3)c(=O)c3ccccc23)c(C)c1 | 0.787% (inactive) |

| SMILES | max response |
| --- | --- |
| N#Cc1ccc(C2N=C(c3ccccc3)NO2)cc1 (centres undefined) | 50.7% (active) |
| CCOc1cc(C(=S)N2CCOCC2)ccc1O | -1.42% (inactive) |
| CCOc1ccc(NC(=O)CN2CCN(CC(=O)Nc3ccc(OC)cc3)CC2)cc1 | -1.52% (inactive) |
| Cc1ccc2c(c1)N(CC(=O)N1CCC(O)CC1)C(=O)CO2 | -1.82% (inactive) |
| C/C=C(\C)C(=O)NCCN1C2=NC[C@H](Cc3ccc(O)cc3)N2C[C@@H]1Cc1ccc(OC)cc1 | 0.212% (inactive) |
| COC(=O)c1c(C)[nH]c(C(=O)/C=C/c2ccc(Cl)cc2)c1C | 30.8% (active) |
| Cc1ccccc1C(=O)Nc1ccccc1NC(=O)c1ccccc1C | -4.55% (inactive) |
| c1ccc(-c2noc(-c3cccs3)n2)nc1 | 17.4% (active) |
| Cc1cc(CNC(=O)C2CCC(=O)N(CCc3ccc(Cl)cc3)C2)no1 (centres undefined) | 0.258% (inactive) |
| C[C@H](C(=O)CC(=O)OC(C)(C)C)[C@H](O)c1ccc(C(F)(F)F)cc1 | 1.49% (inactive) |
| Cc1[nH]n(-c2ccc([N+](=O)[O-])cc2)c(=O)c1C=NCCN1CCN(C(=O)c2ccccc2F)CC1 | -3.41% (inactive) |
| Cc1ccc(C)c(NC(=O)C(OC(=O)c2ccc(C)s2)c2ccccc2)c1 (centres undefined) | 6.66% (inactive) |
| CCC(=O)Nc1ccc(C(=O)NNC(=O)c2ccc(Cl)cc2)cc1 | -0.754% (inactive) |
| O=c1c2c(nc3cc(-c4cccc(Cl)c4)[nH]n13)CCCC2 | 52.1% (active) |
| Cc1cc(-n2cnc(-c3cn(C)nc3C)n2)no1 | 21.3% (active) |
| O=C1CCCN2N=C(SCC(=O)Nc3ccc(Br)cc3)SC2=N1 | 7.4% (inactive) |
| CCn1cc(/C=C2/SC(=S)NC2=O)c(C)n1 | 2.94% (inactive) |
| CN1CCC(CN)(N2CCN(c3ccccc3)CC2)CC1 | -3.21% (inactive) |
| COCC(=O)Nc1ccc(Br)cc1 | -0.947% (inactive) |

— PubChem BioAssay AID2314 (National Center for Advancing Translational Sciences (NCATS), 2010)
